Values joined by “and” are separate entries in the source; they are usually repeats but may differ in a detail not shown here. Equal entries are not always repeated. Results filed as inconclusive are left out. Where a structure was tested more than once in an assay, its records may differ in their call. Active and inactive are the calls of the source. Unless noted, the call rests on the fitted dose curve; in most records, active means well fitted curve in the direction sought with a large enough effect in the repeat runs; inconclusive means weak or mixed curves; inactive means no such curve, though single readings can be large; an effect the other way counts as inactive or inconclusive.
Legend:
[1] = qHTS assay to identify small molecule antagonists of the sonic hedgehog signaling (Shh) pathway (AID 1259369; calls by dose curve; further: nearly all actives have a fitted effect of over 45% in size; further: potency means the concentration at half of the fitted maximal effect)
Procedure, shortened: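 NIH/3T3-derived 3T3Gli1-Luc cells with stably integrated Gli1-Luc reporter were preincubated 4hr at 37 C, then given compounds in DMSO plus Shh conditioned medium and incubated 24hr. Firefly luciferase luminescence read after 30min reagent at room temperature.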

[2] = target: Estrogen receptor beta (Homo sapiens) (UniProt Q92731); assay: qHTS assay to identify small molecule agonists of the estrogen receptor beta (ER-beta) signaling pathway (AID 1259377; active means well fitted activation curve with a large enough effect in the signal ratio in the repeat runs, not every such curve was filed as active; the % refers to the signal ratio)
Chain of Estrogen receptor beta (Homo sapiens) (Q92731 whole entry, looked up): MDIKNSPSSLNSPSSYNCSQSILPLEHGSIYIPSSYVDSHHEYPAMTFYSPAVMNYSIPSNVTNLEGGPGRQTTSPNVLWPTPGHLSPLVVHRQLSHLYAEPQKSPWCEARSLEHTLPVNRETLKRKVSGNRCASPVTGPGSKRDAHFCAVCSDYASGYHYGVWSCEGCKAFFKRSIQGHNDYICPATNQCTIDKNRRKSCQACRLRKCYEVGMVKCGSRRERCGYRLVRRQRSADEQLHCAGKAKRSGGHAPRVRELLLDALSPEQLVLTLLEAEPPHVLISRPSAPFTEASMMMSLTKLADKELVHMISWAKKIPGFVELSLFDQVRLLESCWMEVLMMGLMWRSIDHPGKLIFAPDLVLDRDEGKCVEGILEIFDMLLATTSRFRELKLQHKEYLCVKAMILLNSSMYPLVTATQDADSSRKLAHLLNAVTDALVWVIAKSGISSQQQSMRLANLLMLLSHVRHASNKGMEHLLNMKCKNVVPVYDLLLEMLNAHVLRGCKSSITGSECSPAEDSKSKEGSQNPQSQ
Procedure, shortened: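 A UAS-controlled beta-lactamase reporter in ER-beta-UAS-bla HEK293T cells reports receptor activation. Compounds act for 16 hr at 37C in 2% charcoal-stripped serum, and a FRET substrate is read by fluorescence after 2 hours.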

[3] = qHTS assay to identify small molecule agonists of the androgen receptor (AR) signaling pathway in the presence of an antagonist - cell viability counter screen (AID 1259379); further: nearly all actives have a fitted effect of over 25% in size; further: potency means the concentration at half of the fitted maximal effect
Procedure, shortened: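 MDA-kb2 human breast carcinoma cells (stable MMTV-luciferase, AR/GR responsive) were seeded 3,000 cells/well, pre-incubated 5 hr at 37C without CO2, then given 3.0uM nilutamide and compounds at 15 concentrations for 16 hr. Viability was read by CellTiter-Fluor fluorescence.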

[4] = qHTS assay to identify small molecule agonists of the estrogen receptor beta (ER-beta) signaling pathway - cell viability counter screen (AID 1259380); further: nearly all actives have a fitted effect of over 30% in size; further: potency means the concentration at half of the fitted maximal effect
Procedure, shortened: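 ER-beta-UAS-bla HEK293T cells in medium with 2% charcoal-stripped FBS were preincubated 6 hr at 37C, dosed with compound in DMSO for 16 hr, then after the bla read, CellTiter-Glo was added for 30 min at room temperature; luminescence recorded.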

[5] = qHTS assay to identify small molecule antagonists of the estrogen receptor beta (ER-beta) signaling pathway - cell viability counter screen (AID 1259382); further: nearly all actives have a fitted effect of over 55% in size; further: potency means the concentration at half of the fitted maximal effect
Procedure, shortened: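 ER-beta-UAS-bla HEK293T cells (2,000/well, 2% charcoal-stripped FBS) were pre-incubated 6 hr at 37C, then given compound plus 1nM final 17-beta-estradiol for 16 hr. Viability was read in the same wells by CellTiter-Glo luminescence after 30 min at room temperature.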

[6] = target: Estrogen receptor (Homo sapiens) (UniProt P03372); assay: qHTS assay to identify small molecule agonists of the estrogen receptor alpha (ER-alpha) signaling pathway in the presence of an antagonist (AID 1259383; calls by dose curve; further: nearly all actives have a fitted effect of over 15% in size; further: potency means the concentration at half of the fitted maximal effect; on activation: top concentration of the series differs between compounds)
Chain of Estrogen receptor (Homo sapiens) (P03372 whole entry, looked up): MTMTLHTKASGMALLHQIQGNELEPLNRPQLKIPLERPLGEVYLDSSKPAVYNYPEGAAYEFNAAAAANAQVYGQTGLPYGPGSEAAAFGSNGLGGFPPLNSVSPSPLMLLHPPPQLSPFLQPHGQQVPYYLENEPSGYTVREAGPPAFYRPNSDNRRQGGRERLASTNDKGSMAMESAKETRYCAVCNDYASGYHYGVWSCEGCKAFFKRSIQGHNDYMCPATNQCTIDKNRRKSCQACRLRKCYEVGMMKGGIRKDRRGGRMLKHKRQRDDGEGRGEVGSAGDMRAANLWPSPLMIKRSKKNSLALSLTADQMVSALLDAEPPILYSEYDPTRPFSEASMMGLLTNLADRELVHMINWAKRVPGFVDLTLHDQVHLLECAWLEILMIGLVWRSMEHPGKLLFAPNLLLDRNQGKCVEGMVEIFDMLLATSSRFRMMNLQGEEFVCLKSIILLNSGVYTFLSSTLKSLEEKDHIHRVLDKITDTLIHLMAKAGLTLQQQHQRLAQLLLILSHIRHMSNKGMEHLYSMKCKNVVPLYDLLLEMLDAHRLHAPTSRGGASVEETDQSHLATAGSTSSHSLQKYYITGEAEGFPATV
Procedure, shortened: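 VM7Luc4E2 cells (endogenous full-length ER-alpha, 4×ERE-luciferase) were precultured 5 days in phenol red-free medium with 10% charcoal-stripped FBS, given 10.0nM ICI-182,780 (final), then treated with compounds at 15 concentrations for 22hr at 37C; luminescence read with ONE-Glo.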

[7] = qHTS assay to identify small molecule agonists of the estrogen receptor alpha (ER-alpha) signaling pathway in the presence of an antagonist - cell viability counter screen (AID 1259386);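 further: cells exposed to compounds for 22 h at 37 °C before the viability read; nearly all actives have a fitted effect of over 30% in size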; further: potency means the concentration at half of the fitted maximal effect
Procedure, shortened: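 VM7Luc4E2 cells (endogenous full-length ER-alpha, 4×ERE-luciferase) were held 5 days in phenol red-free medium with 10% charcoal-stripped FBS, plated, then given 10.0nM ICI-182,780 and compounds at 15 concentrations for 22hr at 37C; viability read by CellTiter-Fluor fluorescence.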

[8] = qHTS assay to identify small molecule antagonists of the progesterone receptor (PR) signaling pathway - cell viability counter screen (AID 1346798); further: nearly all actives have a fitted effect of over 50% in size; further: potency means the concentration at half of the fitted maximal effect
Procedure, shortened: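 Same-well multiplex: after 16 hr at 37C with compound and R5020 stimulation, HEK293T cells carrying a UAS-bla reporter received LiveBLAzer substrate (2 hr RT), then CellTiter-Glo (30 min RT) for luminescent viability.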

[9] = qHTS assay to identify small molecule agonists of the progesterone receptor (PR) signaling pathway - cell viability counter screen (AID 1346799; calls by dose curve; further: nearly all actives have a fitted effect of over 45% in size; further: potency means the concentration at half of the fitted maximal effect)
Procedure, shortened: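 Counter screen for cytotoxicity: compound-treated PR-UAS-bla HEK293T cells (16 hr, 37C, 5% CO2) were assayed with CellTiter-Glo, luminescence measured after 30 min at room temperature.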

[10] = qHTS assay to identify small molecule agonists of the TGF-beta/Smad signaling pathway - cell viability counter screen (AID 1346829); further: nearly all actives have a fitted effect of over 45% in size; further: potency means the concentration at half of the fitted maximal effect
Procedure, shortened: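 SBE-bla HEK 293T cells plated overnight, compound exposure 5 hr at 37 C. Viability read in the same wells by CellTiter-Glo luminescence after 30 min at room temperature, following the beta-lactamase read.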

[11] = qHTS assay to identify small molecule agonists of the TGF-beta/Smad signaling pathway (AID 1346859; active means well fitted activation curve with a large enough effect in the signal ratio in the repeat runs, not every such curve was filed as active; the % refers to the signal ratio; further: series mostly up to about 77 µM)
Procedure, shortened: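 Smad-responsive beta-lactamase reporter cells (HEK 293T) received compounds from DMSO stocks after overnight attachment, were incubated 5 hr, then treated 2 hr with FRET substrate before dual-emission fluorescence measurement (405 nm excitation).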

[12] = target: Thyrotropin-releasing hormone receptor (Homo sapiens) (UniProt P34981); assay: qHTS assay to identify small molecule antagonists of the thyrotropin-releasing hormone receptor (TRHR) signaling pathway (AID 1346877; active means well fitted inhibition curve with a large enough effect in the repeat runs, not every such curve was filed as active; further: series mostly up to about 51 µM)
Chain of Thyrotropin-releasing hormone receptor (Homo sapiens) (P34981 whole entry, looked up): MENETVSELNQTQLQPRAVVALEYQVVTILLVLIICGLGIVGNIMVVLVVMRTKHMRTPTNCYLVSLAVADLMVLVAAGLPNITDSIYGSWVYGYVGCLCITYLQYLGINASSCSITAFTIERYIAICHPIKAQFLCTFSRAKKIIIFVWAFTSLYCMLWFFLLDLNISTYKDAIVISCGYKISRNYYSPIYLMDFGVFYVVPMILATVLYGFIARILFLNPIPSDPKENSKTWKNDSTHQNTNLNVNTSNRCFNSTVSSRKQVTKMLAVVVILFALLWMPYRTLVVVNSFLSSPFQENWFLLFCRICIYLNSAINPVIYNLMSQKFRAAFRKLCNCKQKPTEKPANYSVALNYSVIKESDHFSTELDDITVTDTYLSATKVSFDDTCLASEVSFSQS
Procedure, shortened: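 TRHR-expressing HEK293 cells were seeded, cultured 18 h at 37 °C, then loaded with calcium dye for 2 h. Compounds were pre-incubated 5 min at room temperature before 1 nM TRH (final) was added, and kinetic fluorescence was recorded for 3 min.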

[13] = target: Thyrotropin-releasing hormone receptor (Homo sapiens) (UniProt P34981); assay: qHTS assay to identify small molecule agonists of the thyrotropin-releasing hormone receptor (TRHR) signaling pathway (AID 1346891; calls by dose curve; further: series mostly up to about 58 µM)
Procedure, shortened: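 Agonist-mode calcium mobilisation screen: TRHR-transfected HEK293 cells cultured overnight (18 h), dye-loaded for 2 h at 37 °C, exposed to compounds, and monitored by fluorescence for 3 min.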

[14] = target: Estrogen receptor beta (Homo sapiens) (UniProt Q92731); assay: qHTS assay to identify small molecule antagonists of the estrogen receptor beta (ER-beta) signaling pathway (AID 1259378; active means well fitted inhibition curve with a large enough effect in the signal ratio in the repeat runs, not every such curve was filed as active; the % refers to the signal ratio; further: potency means the concentration at half of the fitted maximal effect)
Procedure, shortened: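 ER-beta-UAS-bla HEK293T cells in 2% charcoal-stripped FBS medium treated with compound plus 1nM final 17-beta-estradiol for 16 hr at 37C. Beta-lactamase reporter read by FRET substrate fluorescence after 2 hours at room temperature.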

[15] = qHTS assay to identify small molecule agonists or antagonists of the thyroid stimulating hormone receptor (TSHR) signaling pathway - wild type cell line counter screen (AID 1259384; calls by dose curve)
Procedure, shortened: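 Wild-type Hek293 cells, 800/well, 18 h at 37C, then compound with Ro20-1724 for 30 min RT. cAMP by HTRF (cAMP-d2/anti-cAMP cryptate), 1 h RT, fluorescence read. 15 concentrations, triplicates.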

[16] = target: Thyrotropin receptor (Homo sapiens) (UniProt P16473); assay: qHTS assay to identify small molecule antagonists of the thyroid stimulating hormone receptor (TSHR) signaling pathway (AID 1259385; calls by dose curve; further: nearly all actives have a fitted effect of over 20% in size)
Chain of Thyrotropin receptor (Homo sapiens) (P16473 whole entry, looked up): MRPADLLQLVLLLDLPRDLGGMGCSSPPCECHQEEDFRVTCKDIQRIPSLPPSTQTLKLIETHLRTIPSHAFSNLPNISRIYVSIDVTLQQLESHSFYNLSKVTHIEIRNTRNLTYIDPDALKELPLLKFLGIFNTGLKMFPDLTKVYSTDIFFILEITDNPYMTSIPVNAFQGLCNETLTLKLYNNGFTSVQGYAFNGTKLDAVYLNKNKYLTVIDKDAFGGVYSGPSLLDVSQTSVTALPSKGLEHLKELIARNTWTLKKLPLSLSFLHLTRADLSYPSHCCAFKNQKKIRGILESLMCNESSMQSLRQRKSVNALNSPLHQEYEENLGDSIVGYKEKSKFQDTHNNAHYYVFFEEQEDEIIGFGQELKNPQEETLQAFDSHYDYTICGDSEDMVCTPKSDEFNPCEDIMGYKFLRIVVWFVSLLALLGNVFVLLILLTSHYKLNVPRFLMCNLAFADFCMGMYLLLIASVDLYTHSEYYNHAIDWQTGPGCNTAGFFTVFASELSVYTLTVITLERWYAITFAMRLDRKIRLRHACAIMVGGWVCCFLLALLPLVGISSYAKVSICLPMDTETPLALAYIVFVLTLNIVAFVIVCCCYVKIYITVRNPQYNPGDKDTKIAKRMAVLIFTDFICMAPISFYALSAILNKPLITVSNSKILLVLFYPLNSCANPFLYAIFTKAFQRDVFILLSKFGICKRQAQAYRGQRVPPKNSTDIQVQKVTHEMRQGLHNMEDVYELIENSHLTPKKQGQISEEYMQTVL
Procedure, shortened: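 TSHR-HEK293 cells (800/well) plated 18 h, then compounds with Ro20-1724 and TSH at 1.5 ng/mL final, 30 min at room temperature. cAMP quantified by HTRF (cAMP-d2/anti-cAMP-cryptate, 1 h); 15 concentrations in triplicate.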

[17] = target: Progesterone receptor (Homo sapiens) (UniProt P06401); assay: qHTS assay to identify small molecule agonists of the progesterone receptor (PR) signaling pathway (AID 1346784; calls by dose curve; further: nearly all actives have a fitted effect of over 30% in size; further: potency means the concentration at half of the fitted maximal effect)
Chain of Progesterone receptor (Homo sapiens) (P06401 whole entry, looked up): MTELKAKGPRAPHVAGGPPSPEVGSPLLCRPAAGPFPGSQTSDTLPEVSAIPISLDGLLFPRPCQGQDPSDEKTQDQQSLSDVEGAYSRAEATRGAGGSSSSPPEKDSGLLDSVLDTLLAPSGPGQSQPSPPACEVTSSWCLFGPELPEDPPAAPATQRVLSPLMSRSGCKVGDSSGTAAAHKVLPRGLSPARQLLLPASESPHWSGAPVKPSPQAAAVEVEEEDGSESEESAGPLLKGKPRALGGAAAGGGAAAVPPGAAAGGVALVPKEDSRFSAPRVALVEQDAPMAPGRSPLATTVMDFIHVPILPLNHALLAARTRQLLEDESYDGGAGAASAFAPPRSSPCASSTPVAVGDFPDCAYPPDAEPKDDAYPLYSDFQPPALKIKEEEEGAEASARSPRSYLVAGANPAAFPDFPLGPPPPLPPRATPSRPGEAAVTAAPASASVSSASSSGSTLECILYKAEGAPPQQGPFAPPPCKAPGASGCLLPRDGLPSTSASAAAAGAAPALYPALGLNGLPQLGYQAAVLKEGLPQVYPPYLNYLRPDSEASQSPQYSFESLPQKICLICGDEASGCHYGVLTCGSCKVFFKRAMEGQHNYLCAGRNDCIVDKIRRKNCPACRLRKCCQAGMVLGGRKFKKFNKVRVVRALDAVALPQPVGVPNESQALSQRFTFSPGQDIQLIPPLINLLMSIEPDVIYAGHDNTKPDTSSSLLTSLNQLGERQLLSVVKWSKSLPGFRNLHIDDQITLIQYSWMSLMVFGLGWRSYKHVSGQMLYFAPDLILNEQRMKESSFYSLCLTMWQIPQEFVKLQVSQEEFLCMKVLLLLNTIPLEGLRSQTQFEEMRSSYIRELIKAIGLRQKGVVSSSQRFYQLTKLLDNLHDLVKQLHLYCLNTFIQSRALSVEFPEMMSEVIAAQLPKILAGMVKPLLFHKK
Procedure, shortened: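 Agonist mode, quantitative HTS format in a HEK 293T line expressing a UAS-controlled beta-lactamase reporter; 16 hr compound exposure at 37C in 2% charcoal-stripped FBS, then LiveBLAzer B/G FRET fluorescence.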

[18] = target: Progesterone receptor (Homo sapiens) (UniProt P06401); assay: qHTS assay to identify small molecule antagonists of the progesterone receptor (PR) signaling pathway (AID 1346795; active means well fitted inhibition curve with a large enough effect in the signal ratio in the repeat runs, not every such curve was filed as active; the % refers to the signal ratio; further: potency means the concentration at half of the fitted maximal effect)
Procedure, shortened: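 HEK293T PR-UAS-bla reporter cells in charcoal-stripped serum (2%) received compound after a 6 hr settling period, followed by R5020 agonist at 1 nM final; 16 hr incubation preceded the FRET substrate step and fluorescence measurement.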

[19] = qHTS assay to identify small molecule antagonists of the TGF-beta/Smad signaling pathway - cell viability counter screen (AID 1346824); further: nearly all actives have a fitted effect of over 50% in size; further: potency means the concentration at half of the fitted maximal effect
Procedure, shortened: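 SBE-bla HEK 293T cells, incubated overnight, then compound plus 0.25 ng/mL TGF-beta1 (stock added) for 5 hr at 37 C. Viability was read in the same wells by CellTiter-Glo luminescence after 30 min at room temperature.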

Measured: Potency

CC(C)CCCCCCc1ccc(O)cc1
inactive: [2] | [10] | [11] | [12] | [13]
active: [4] 3.92 µM and 61.1 µM | [6] 15.6 µM and 27.3 µM | [8] 6.22 µM
4.94 µM (active) and inactive: [9]
5.54 µM (active) and inactive: [5]
27.8 µM (active) and inactive: [3] | [7]
24.8 µM (active) and inactive: [1]

CC(C)(C)c1ccccc1
not listed: [6] | [10]
inactive: all other assays above

O=C(OCc1ccccc1)c1ccc(O)cc1
active: [14] 19.3 µM

CCCCCCCCCCCCc1ccccc1O
active: [14] 1.35 µM

COc1ccc(CCN2CCC(Nc3nc4ccccc4n3Cc3ccc(F)cc3)CC2)cc1
inactive: [15] | [17] | [11] | [12] | [13]
active: [1] 625 nM and 3.35 µM | [3] 17.6 µM and 21.1 µM | [4] 9.9 µM and 23.7 µM | [5] 9.9 µM and 21.1 µM | [18] 18.8 µM | [8] 17.6 µM and 23.7 µM | [9] 14 µM | [19] 39.8 µM | [10] 44.6 µM
39.4 µM (active) and inactive: [7]

CC1=C(C=O)C(C)(C)CC=C1
not listed: [1] | [2] | [6] | [14] | [18]
inactive: all other assays above

CC[C@]1(O)C[C@@H]2CN(CCc3c([nH]c4ccccc34)[C@@](C(=O)OC)(c3cc4c(cc3OC)N(C)[C@H]3[C@@](O)(C(=O)OC)[C@H](OC(C)=O)[C@]5(CC)C=CCN6CC[C@]43[C@@H]65)C2)C1
active: [1] 37.6 nM | [7] 10.6 µM
not listed: [2] | [6] | [8] | [9] | [14] | [18]
inactive: all other assays above

CCN(CC)c1ccc2c(C)cc(=O)oc2c1
active: [1] 24.5 µM and 54.5 µM | [17] 30.9 µM and 34.4 µM
not listed: [2] | [4] | [11] | [14] | [18]
inactive: all other assays above

Source: PubChem BioAssay (Tox21)
